The panel holds about 83,000 compounds, 20% with a hit somewhere; the sample as a whole holds those more often.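 Cells were grown in 96-well plates and exposed to the test compound at a single concentration for 48 hours; results are reported as percent growth, with values below 10 considered active.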 A number with no mark means an inactive call. Active and inactive are the calls of the source.

The subject of one experiment is SK-OV-3 ovarian. In words: NCI-60 one-dose screen, 48 h (100 = growth as untreated, 0 = no growth, -100 = all killed). To be noted: 10 µM unless noted.
Take `CC(C)OC(=O)c1ccc([N+](=O)[O-])cc1`: the growth was 107%.

Turning to `COc1cc(CN2CCO[C@H](COc3cccc(F)c3)C2)ccc1Cl`, the growth was 34.5%.

On to `COc1cc(NC(C)CCCN)c2ncccc2c1Oc1ccc(Cl)cc1` (stereo not given), for which the growth is 98.6%.

For the molecule `OC(c1cc(-c2ccc(C(F)(F)F)cc2)nc(-c2ccc(C(F)(F)F)cc2)c1)C1CCCCN1` (stereo not given), the growth is -74.3% (active).

As to `C=CCn1c(C)nc2cc(Nc3nc(Nc4ccc5nc(C)n(CC=C)c5c4)nc4ccccc34)ccc21`, the growth was 104%.

`Fc1ccc2c(CN3CCO[C@H](COc4cccc(Cl)c4)C3)c[nH]c2c1`: the growth is 85.7%.

The next experiment has as its system IGROV1 ovarian. The description is as above. The following applies: 10 µM unless noted.
On to `Cn1nc(C(F)(F)F)cc1-c1cc(Cl)c(OCc2ccc(Cl)cc2)c(-c2ccc(Cl)c(C(F)(F)F)c2)c1O`, for which the growth is 25.9%.

On to `CC(=O)O[C@H]1[C@H](CC#CC#CC[C@@H]2C[C@]3(C)[C@H]4CC=C5[C@H]6[C@@H](C)[C@H](C)CC[C@]6(C(=O)NCCN(CCN)CCN)CC[C@@]5(C)[C@]4(C)CC[C@H]3C(C)(C)[C@H]2OC(C)=O)C[C@]2(C)[C@H]3CC=C4[C@H]5[C@@H](C)[C@H](C)CC[C@]5(C(=O)NCCN(CCN)CCN)CC[C@@]4(C)[C@]3(C)CC[C@H]2C1(C)C`, for which the growth is 62.3%.

Consider `CC(=O)c1ccc(Nc2nc(Cl)nc(Oc3c(Cl)cccc3Cl)n2)cc1`, for which the growth is 89.1%.

Consider `Oc1[nH]c2ccccc2c1/C=c1/ccc2c(c1)N=C(c1ccc(C(F)(F)F)cc1)N=2`, for which the growth was 41.3%.

`Brc1cccc(-n2ncc3c(Nc4ccc(-c5nnc(-c6ccccc6)o5)cc4)ncnc32)c1`: the growth is 112%.

With `CCNC(=S)N(Cc1ccccc1)Cc1ccccc1`, the growth was 113%.

Regarding `COc1cccc(CC(C)=C(c2ccc(OCCCN(C)C)cc2)c2ccc(OCCCN(C)C)cc2)c1`, the growth is -82.6% (active).

Consider `N[C@@H](CO)C(=O)O`, for which the growth is 110%.

In the case of `O=C(c1ccc(C(F)(F)F)c(Cl)c1)N(Cc1ccc(Cl)cc1)c1ccc(-c2cc(C(F)(F)F)[nH]n2)c(O)c1`, the growth is 15.2%.

As for `c1ccc(C(Nc2ccccn2)(c2ccccc2)c2ccccc2)cc1`, the growth was 88.7%.

With `CC[C@H](Nc1nc(N)nc(N)c1Cl)c1nc2cccc(NCc3ccc(C(=O)NO)cc3)c2c(=O)n1-c1ccccc1`, the growth was -46.6% (active).

With `N#Cc1nc(-c2ccc(Cl)cc2)cc(-c2ccc(Nc3nc(N4CCCCC4)nc(N4CCCCC4)n3)cc2)c1N`, the growth is 91.4%.

For the molecule `C#CC[C@@H]1C[C@]2(C)[C@H]3CC=C4[C@H]5[C@@H](C)[C@H](C)CC[C@]5(C(=O)NCCCCN)CC[C@@]4(C)[C@]3(C)CC[C@H]2C(C)(C)[C@H]1OC(C)=O`, the growth was 74.8%.

Regarding `Cn1nc(C(F)(F)F)cc1-c1c[nH]c(OCc2ccc(Cl)cc2)c(-c2ccc(Cl)c(C(F)(F)F)c2)c1=O`, the growth was 24.1%.

For `COc1ccc(NC(=O)c2ccc(C(F)(F)F)nc2Nc2ccc(Cl)cc2C)cc1Cl`, the growth is 27%.

As for `O=C(Cn1nncc1CN1C(=O)CSC1=O)Nc1ccc(F)cc1`, the growth is 102%.

Take `COc1ccc(NC(=O)/C=C/c2ccc(Cl)c(Cl)c2)cn1`: the growth was 67.8%.

With `CCCCNCC(O)c1cc(-c2ccc(C(F)(F)F)cc2)nc(-c2ccc(C(F)(F)F)cc2)c1` (stereo not given), the growth is -59.7% (active).

On to `CCCc1cc2c(cc1CN(Cc1cc3c(cc1CCC)OCO3)C(=N)OCC)OCO2`, for which the growth was 63.3%.

Take `CCCNC(=S)N/N=C(\C)c1ccccn1`: the growth is 9.27% (active).

With `C#CC[C@@H]1C[C@]2(C)[C@H]3CC[C@@H]4[C@H]5C(C(=C)C)CC[C@]5(C(=O)NCCCN5CCN(CCCN)CC5)CC[C@@]4(C)[C@]3(C)CC[C@H]2C(C)(C)[C@H]1OC(C)=O` (stereo not given in full), the growth is -46.7% (active).

For `COc1cc2nccc(Oc3ccc(NC(=O)C4(C(=O)Nc5c(F)cc(F)cc5F)CC4)cc3)c2cc1Oc1ccc(N)cn1`, the growth is 28.1%.

Take `COc1ccc2[nH]c(C(=O)OCc3ccc4cccc(O)c4n3)cc2c1`: the growth was -91.2% (active).

As to `CCOCC(O)(c1ccc(Cl)cc1)c1ccc(Cl)cc1`, the growth is 101%.

Turning to `Cc1cc(C)cc(NC(=O)Cn2nncc2CN2C(=O)CSC2=O)c1`, the growth was 110%.

Regarding `Cc1ccc(NC(=O)Cn2nncc2CN2C(=O)CSC2=O)cc1C`, the growth was 111%.

For `COC(=O)/C=C/c1cc(OC(C)=O)c2c(c1)[C@@H](C(=O)OC)[C@H](c1ccc(OC(C)=O)c(OC(C)=O)c1)O2`, the growth was 12.2%.

On to `N=c1n(Cc2ccccc2)c(N)cc(=O)n1Cc1ccccc1`, for which the growth is 37.9%.

For `CC(C)[C@H](CN)NC[C@H](C)NS(=O)(=O)c1ccc(C(C)(C)C)cc1`, the growth is 97%.

For `COc1ccc(/C(=C\c2ccc3c(c2)OCO3)C(=O)Nc2nc3ccccc3s2)cc1`, the growth is 103%.

As for `Cc1ccc(-c2cnc3sc4ccc(Cl)cc4n23)cc1`, the growth is 81%.

With `COc1cc(C2Nc3ccccc3S2)cc(CN2CCOCC2)c1O` (stereo not given), the growth is 39%.

`CC1=C(O)C(=O)C(c2c(C)cc(C)c(Br)c2C)=C(O)C1=O`: the growth was 46.3%.

On to `CC(C)OC(=O)c1ccc([N+](=O)[O-])cc1`, for which the growth was 119%.

As to `COc1cc(CN2CCO[C@H](COc3cccc(F)c3)C2)ccc1Cl`, the growth was 67.3%.

For `COc1cc(NC(C)CCCN)c2ncccc2c1Oc1ccc(Cl)cc1` (stereo not given), the growth was 64.6%.

Consider `OC(c1cc(-c2ccc(C(F)(F)F)cc2)nc(-c2ccc(C(F)(F)F)cc2)c1)C1CCCCN1` (stereo not given), for which the growth was -65.2% (active).

As to `C=CCn1c(C)nc2cc(Nc3nc(Nc4ccc5nc(C)n(CC=C)c5c4)nc4ccccc34)ccc21`, the growth was 102%.

In the case of `Fc1ccc2c(CN3CCO[C@H](COc4cccc(Cl)c4)C3)c[nH]c2c1`, the growth was 63%.

The record behind these values is PubChem BioAssay (NCI).
